PLC-gamma1 inh: PLC-gamma1 (human) inhibition, primary screen; P19174; purified PLC-gamma1, fluorogenic substrate, fluorescence; inhibition, % at 12.2 µM; 370,000 tested, 0.84% active; AID 720700; in the data active = inhibition above about 9.5%
sPLA2-III inh: Inhibits HGIII-sPLA2 liposome hydrolysis, primary screen | Q9NZ20 | QFRET BODIPY PC-A2 liposome hydrolysis, fluorescence | inhibition, % at 12.2 µM | 370,000 tested, 0.56% active;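 active = inhibition above mean plus 3 SD of compounds lying within the high and low control bounds, cut at about 19% in these data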;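 note: 0% = median of test compound wells and 100% = no enzyme DMSO wells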
ADAM17 inh: inhibitors of human ADAM17. inhibition, % at 6.95 µM. 370,000 tested, 0.83% active. recombinant ADAM17, EDANS/DABCYL FRET peptide cleavage. AID 720648;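 active = inhibition above the mean of compounds lying between control limits plus 3 SD, set per campaign, cut at about 8.5% in these data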;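 note: 0% = DMSO-only wells as the low control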
ADAM10 inh: ADAM10 inhibition, QFRET primary screen | O14672 | recombinant ADAM10, EDANS/DABCYL FRET peptide cleavage, 3 h | inhibition, % at 7 µM | 370,000 tested, 0.62% active;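 active = inhibition above a per-campaign cutoff equal to the mean of compounds falling between control-based bounds plus 3 SD, cut at about 20% in these data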;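 note: 0% = DMSO wells while the 100% control is not disclosed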
Target sequence (O14672 214-748 limits assumed): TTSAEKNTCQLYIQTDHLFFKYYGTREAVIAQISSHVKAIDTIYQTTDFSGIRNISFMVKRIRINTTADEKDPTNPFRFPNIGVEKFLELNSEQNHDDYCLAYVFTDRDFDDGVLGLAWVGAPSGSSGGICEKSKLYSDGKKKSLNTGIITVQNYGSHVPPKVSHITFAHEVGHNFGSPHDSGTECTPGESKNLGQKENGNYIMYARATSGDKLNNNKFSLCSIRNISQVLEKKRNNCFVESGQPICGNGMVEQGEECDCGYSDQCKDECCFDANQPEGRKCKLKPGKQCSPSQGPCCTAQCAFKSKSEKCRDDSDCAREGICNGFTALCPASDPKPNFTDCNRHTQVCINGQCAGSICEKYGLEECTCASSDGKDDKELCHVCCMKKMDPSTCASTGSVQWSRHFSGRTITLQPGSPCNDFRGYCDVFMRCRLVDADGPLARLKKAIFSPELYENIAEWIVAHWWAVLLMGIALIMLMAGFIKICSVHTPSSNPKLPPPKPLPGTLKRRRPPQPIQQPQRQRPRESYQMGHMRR
KLK7 zymogen act: proKLK7 (human) activation, primary screen; AID 652039; P49862; 370,000 tested, 0.9% active; purified proKLK7, EDANS-DABCYL substrate fluorescence; 100% is mature enzyme control, 0% vehicle; activation, % at 7 µM;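 active = activation above the mean of all tested compounds plus 3 SD, computed per campaign excluding outliers beyond control limits, cut at about 13% in these data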
PLC-beta3 inh: PLC-beta3 (human) inhibition, primary screen | AID 720704 | inhibition, % at 12.2 µM | Purified PLC-beta3, fluorogenic substrate, fluorescence | Q01970 | 370,000 tested, 0.18% active; in the data active = inhibition above about 11%;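 note: 0% = median of compound wells on plate and 100% = full blocker control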
ADAM10 ctr: counter-screen for ADAM17 exosite inhibitors: inhibitors of human ADAM10; shares compounds with ADAM17 inh; recombinant ADAM10, EDANS/DABCYL FRET peptide cleavage, 3 h; inhibition, % at 6.95 µM; 2,900 tested, 47% active; AID 743256;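 active = mean inhibition over the triplicate runs exceeds the activity threshold set in the earlier primary screen, cut at about 20% in these data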;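 note: 0% = DMSO wells and 100% = marimastat wells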
ADAM17 confirm: confirmation of inhibitors of human ADAM17 | shares compounds with ADAM17 inh | recombinant ADAM17, EDANS/DABCYL QFRET peptide cleavage | inhibition, % at 6.95 µM | 2,900 tested, 65% active | AID 743257;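 active = mean inhibition across replicates above the hit cutoff set in the primary screen, cut at about 8.5% in these data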;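 note: 0% = DMSO wells and 100% = marimastat wells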
* hit, by the source's call; · = not tested or not shown. Compounds with a hit are over-represented: about 3.4% of the library has one in this group of screens.

SMILES	PLC-gamma1 inh	sPLA2-III inh	ADAM17 inh	ADAM10 inh	KLK7 zymogen act	PLC-beta3 inh	ADAM10 ctr	ADAM17 confirm
CCOc1ccc(/C(O)=C2/C(=O)C(=O)N(c3ccccn3)C2c2ccc(Cl)cc2)c(C)c1 (stereo unspecified)	-41.6	-12.8	0.1	2.1	9.2	-64.2	·	·
COc1cc(C(c2c(C)[nH][nH]c2=O)c2c(C)[nH][nH]c2=O)ccc1OCc1ccc([N+](=O)[O-])cc1	8.9	-58.5	10.0*	15.7	-0.8	6.9	15.8	13.2*
Cc1ccc(S(=O)(=O)N2CCCCC2)cc1NC(=O)Cc1c[nH]c2ccccc12	-2.0	-56.8	8.8*	4.1	-1.3	-6.7	-1.6	1.5
Cc1cnc(C(=O)N(c2ccc(N3CCOCC3)cc2)C2C(=O)Nc3ccccc3N=C2c2ccc3c(c2)OCO3)cn1 (stereo unspecified)	-10.1	-13.4	11.1*	6.7	0.7	-11.2	10.7	9.8*
CCC(C)(C)n1nnnc1C(c1ccc(C)cc1)N(Cc1ccco1)Cc1cccs1 (stereo unspecified)	2.6	-3.7	9.4*	12.7	0.4	4.4	6.8	5.4
CCOc1ccc(-n2c(SCC(=O)Nc3ccccc3-c3ccccc3)nnc2-c2ccccc2)cc1	3.2	-13.6	9.6*	18.4	0.4	1.4	37.7*	20.3*
CC(CC(=O)OCC(=O)NCc1ccc(Cl)cc1)c1ccccc1 (stereo unspecified)	7.0	-15.0	10.8*	0.5	-0.6	-3.5	13.6	10.2*
CCOC(=O)c1ccccc1NC(=O)COC(=O)c1ccc(C)c(S(=O)(=O)N2CCOCC2)c1	0.2	2.5	-3.3	-8.7	-0.5	1.1	·	·
CCN(CC(O)CON=C1c2ccccc2-c2ccccc21)S(=O)(=O)c1ccc(Cl)cc1 (stereo unspecified)	-7.3	-44.3	6.5	15.1	-2.7	-9.9	·	·
NC[C@H](Cc1ccccc1)NCCCCC1CCCCC1	9.2	16.8	0.6	2.1	0.5	5.2	·	·
COc1ccc2c(c1)[C@H]1[C@H](CO2)[C@H](c2ccccc2)[C@]2(C)C(=O)Nc3cc(C)ccc3C(=O)N12	-5.8	-1.6	0.6	2.8	-0.6	-9.0	·	·
COC(=O)[C@H](C(C)C)N(CCc1cn(Cc2ccc(C)cc2)nn1)S(=O)(=O)c1ccccc1Br	4.3	-31.9	10.6*	17.8	1.0	0.0	24.0*	17.4*
CC(C)c1ccc(S(=O)(=O)N2CCN(C(=S)NCc3ccco3)CC2)cc1	3.2	-5.3	9.5*	4.6	0.3	-36.4	28.3*	16.8*
C#CCN(C[C@@H]1[C@@H](OC(=O)NC2CCCC2)[C@@H](OC(=O)NC2CCCC2)Cn2c(=O)ccc(=O)n21)S(=O)(=O)c1ccc(C)cc1	1.2	-4.6	-0.8	2.6	0.4	-0.7	·	·
Cc1ccccc1Nc1nc(N)nc(COC(=O)CCNS(=O)(=O)c2ccccc2)n1	-1.0	-2.8	12.1*	8.6	-0.1	-11.5	-3.1	0.1
Cc1ccccc1OCC(=O)Nc1c2c(nn1C(C)(C)C)CS(=O)(=O)C2	0.0	3.1	-3.6	-1.7	0.2	-6.2	·	·
CCn1cc(CCC(=O)Nc2ccc(Oc3cccnc3)cc2)c2ccccc21	0.7	-2.4	-1.5	-1.1	1.0	-6.1	·	·
CC(C)N1CCC1(C)C(=O)Nc1ccccc1OC(F)F (stereo unspecified)	7.1	6.3	9.9*	8.8	-0.5	5.3	-6.5	2.8
CC(C)Oc1ccc(C(=O)Nc2cccc(S(=O)(=O)N3CCCC3)c2)cc1	7.7	-23.0	9.0*	13.3	1.5	8.3	6.4	2.3
O=S(=O)(c1ccccc1)N1CCC(n2cnc3ccccc32)CC1	4.9	-3.4	9.7*	15.0	-0.2	-2.0	-2.5	-0.7
COc1ccc(NS(=O)(=O)c2cc(NC(=O)CCc3ccc(OC)c(OC)c3)ccc2N2CCOCC2)cc1	-5.2	-5.3	-0.9	-1.6	0.7	-4.7	·	·
Cc1ccc(C2=CCN(C)C(=O)N2c2ccc(Br)cc2)cc1	4.1	5.7	-1.6	-8.8	0.5	-3.1	·	·
Cc1cc(-c2ccccc2)nc2cc(C(=O)OC(C)C)nn12	-264.4	5.7	-38.8	-94.0	7.5	-385.6	·	·
CN(CC(O)CON=C1c2ccccc2-c2ccccc21)S(=O)(=O)c1ccc(Br)cc1 (stereo unspecified)	-9.1	-38.5	8.8*	17.5	-3.5	-8.0	23.0*	14.2*
CC(C)NC(=O)C1Cc2c(-c3ccccc3Oc3ccccc3)ccnc2O1 (stereo unspecified)	3.3	11.7	-1.2	-19.5	0.3	-0.3	·	·
SMILES	PLC-gamma1 inh	sPLA2-III inh	ADAM17 inh	ADAM10 inh	KLK7 zymogen act	PLC-beta3 inh	ADAM10 ctr	ADAM17 confirm
Cc1onc(-c2ccccc2Cl)c1C(=O)Nc1cccc2cccnc12	5.1	-12.4	11.8*	14.8	0.1	4.5	20.1*	18.0*
COc1cccc(C2C(C#N)=C(N)Oc3c2oc(CO)cc3=O)c1 (stereo unspecified)	-20.0	2.6	14.2*	-2.1	0.7	-22.6	5.9	11.1*
O=C(/C=C/c1ccc(N2CCCCC2)c([N+](=O)[O-])c1)c1ccc(O)cc1	6.8	-39.2	9.4*	15.6	-0.2	3.7	25.8*	14.2*
COc1cc(/C=C2/C(=O)N(c3ccc(C)c(C)c3)N=C2C)cc([N+](=O)[O-])c1O	0.5	-3.0	-0.9	8.1	0.3	-3.3	·	·
CN1CCCN(S(=O)(=O)c2ccc3c(c2)n(C)c(=O)c(=O)n3C)CC1	-9.8	6.5	-1.4	-12.5	0.0	-12.9	·	·
COc1ccc(NC(=O)c2oc3ccccc3c2NC(=O)C(C)(C)C)cc1	-24.7	-3.8	9.7*	8.9	0.6	-45.6	8.8	8.8*
COc1ccc(-c2oc3c(c2C(=O)OCCO)C(OCCO)CCC3)cc1 (stereo unspecified)	-92.1	-1.3	-70.3	-237.7	4.1	-147.5	·	·
COc1ccc(Nc2oc(COc3ccc(OC)cc3)nc2C#N)cc1	1.1	-7.9	9.1*	14.0	0.4	3.7	13.0	5.6
COC(=O)[C@H](C(C)C)N(CCCc1cn(CC2CCCCC2)nn1)S(=O)(=O)c1ccc(F)cc1Br	5.6	-16.0	10.7*	11.2	0.3	6.0	26.5*	14.5*
O=C(CN1C(=O)NC2(CCCCC2)C1=O)Nc1ccc2c(c1)OCCCO2	9.6*	-0.9	10.7*	0.8	0.0	-0.6	4.4	2.1
O=S1(=O)C=C(Sc2ccc(Cl)cc2)c2ccccc2C1Cc1ccc(F)cc1 (stereo unspecified)	-0.1	-3.4	0.9	2.1	-0.9	-0.6	·	·
COc1ccc(N(C)S(=O)(=O)c2cccc(C(=O)Nc3ccc4c(c3)OCCO4)c2)cc1	7.6	0.0	10.7*	13.7	0.8	-4.6	24.5*	13.3*
CC(C)c1ccc(NC2CCCN(C(=O)CCc3cnn(C)c3)C2)cc1 (stereo unspecified)	-2.3	-1.5	-5.1	-9.7	0.6	-6.0	·	·
O=C(CN1c2ccccc2Sc2ccccc21)NNC(=O)Nc1cccc(Cl)c1	-1.5	-8.1	8.8*	-2.1	-0.7	-3.2	9.7	8.9*
